Measurements published in PubChem BioAssay (Tox21).
Inconclusive results are not listed. Active and inactive are the calls of the source. Unless noted, calls follow the shape of the dose curve; as a rule, active = well fitted curve in the direction sought with a large enough effect in the repeat runs; inconclusive = weak or mixed curves; inactive = no such curve, though single readings can be large; an effect the other way counts as inactive or inconclusive.

Key:
[1] = qHTS assay for small molecules that induce genotoxicity in human embryonic kidney cells expressing luciferase-tagged ATAD5 (AID 651632); also: nearly all actives have a fitted effect of over 15% in size
In short: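 HEK293T cells carrying a luciferase reporter tagged to ATAD5 were exposed to compound or DMSO vehicle for 16 hr at 37C, 5% CO2. Amplite was added, and after 30 min at room temperature luciferase activity was read as a marker of ATAD5 induction.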

[2] = qHTS assay for small molecule agonists of the p53 signaling pathway - cell viability (AID 651633; calls by dose curve;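 also: p53RE-bla HCT reporter cells with a stable beta-lactamase p53 reporter; series mostly up to about 83 µM; nearly all actives have a fitted effect of over 30% in size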)
In short: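 p53RE-bla cells, seeded at 4,000 per well and rested 5 h at 37 C/5% CO2, received compounds in DMSO for 16 h at 37 C. CellTiter-Glo was then added, and luminescence was read after 30 min at room temperature to gauge cytotoxicity.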

[3] = qHTS assay for small molecule disruptors of the mitochondrial membrane potential - cell viability (AID 720634; calls by dose curve;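 also: human HepG2 liver cancer cells; series mostly up to about 83 µM; nearly all actives have a fitted effect of over 20% in size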)
In short: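 HepG2 cells seeded overnight at 37 C, then exposed to compound or DMSO for 1 hr at 37 C, 5% CO2. m-MPI dye added, then CellTiter-Glo for 30 min at room temperature; viability read as ATP luminescence.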

[4] = qHTS assay for small molecule disruptors of the mitochondrial membrane potential (AID 720635)
In short: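 HepG2 cells (2,000/well) attached overnight at 37C, then took compound for 1 hr at 37C, 5% CO2. Mito-MPS dye was added for 30 min; fluorescence was read at 490/535 nm (monomers) and 540/590 nm (aggregates).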

[5] = qHTS assay to test for compound auto fluorescence at 590 nm (red) in HepG2 cells (AID 720674)
In short: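 Intrinsic compound fluorescence in the red window (Ex/Em 540/590 nm) is measured in attached HepG2 cells exposed for 1 hr, DMSO vehicle as baseline, benchmarked to Rose Bengal sodium.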

[6] = qHTS assay to test for compound auto fluorescence at 535 nm (green) in HepG2 cells (AID 720675)
[7] = qHTS assay to test for compound auto fluorescence at 460 nm (blue) in HEK293 cells (AID 720678)
In short: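 Auto fluorescence in the blue band was quantified as triamterene equivalency. HEK293 cells were seeded at 2,000/well, dosed after a 4-5 hr attachment, and kept overnight at 37C before the 405/460 nm reading.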

[8] = qHTS assay to test for compound auto fluorescence at 590 nm (red) in HEK293 cells (AID 720679)
In short: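 Autofluorescence equivalency to Rose Bengal sodium, 540/590nm, in HEK293 cells exposed overnight to 23 nL compound per well.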

[9] = qHTS assay to test for compound auto fluorescence at 535 nm (green) in HEK293 cells (AID 720680)
[10] = qHTS assay to test for compound auto fluorescence at 460 nm (blue) in HEK293 cell free culture (AID 720681)
In short: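 Test compounds were pinned into cell-free culture medium (DMEM with 10% FBS) and fluorescence was read directly at Ex/Em 405/460 nm. Signals were expressed as fluorescence equivalents of triamterene, with DMSO vehicle as control.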

[11] = qHTS assay to test for compound auto fluorescence at 590 nm (red) in HEK293 cell free culture (AID 720683)
In short: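 Tox21 10K library compounds were pinned into cell-free DMEM with 10% FBS and fluorescence was read at excitation 540 nm. Activity is expressed as Rose Bengal sodium equivalency.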

[12] = qHTS assay to test for compound auto fluorescence at 590 nm (red) in HepG2 cell free culture (AID 720684)
In short: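 Red fluorescence (540 nm excitation, 590 nm emission) was measured after compound transfer into cell-free MEM supplemented with 10% FBS. Values are equivalencies against Rose Bengal sodium.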

[13] = qHTS assay to test for compound auto fluorescence at 460 nm (blue) in HepG2 cell free culture (AID 720685)
In short: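 Compound (23 nL) or DMSO pinned into cell-free MEM with 10% FBS; blue fluorescence read at 405/460 nm excitation/emission, expressed as auto-fluorescence equivalency to triamterene.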

[14] = qHTS assay to test for compound auto fluorescence at 535 nm (green) in HepG2 cell free culture (AID 720686)
[15] = qHTS assay to test for compound auto fluorescence at 460 nm (blue) in HepG2 cells (AID 720687)
In short: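 Cells (2,000/well in MEM with 10% FBS) attached overnight at 37 C, then were exposed to compound or DMSO for 1 hr at 37 C, 5% CO2. Fluorescence read at Ex/Em 405/460 nm, expressed as triamterene-equivalent signal.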

[16] = qHTS assay to test for compound auto fluorescence at 535 nm (green) in HEK293 cell free culture (AID 720682)
In short: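 Read-out: 485/535 nm fluorescence intensity, calibrated against fluorescein. Medium only (DMEM + 10% FBS, no cells); test compound or DMSO vehicle added by pintool before plate reading.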

[17] = target: Glucocorticoid receptor (Homo sapiens) (UniProt P04150); assay: qHTS assay to identify small molecule agonists of the glucocorticoid receptor (GR) signaling pathway (AID 720691; active = well fitted activation curve with a large enough effect in the signal ratio in the repeat runs, not every such curve was filed as active; the % refers to the signal ratio)
Glucocorticoid receptor (Homo sapiens), sequence (P04150 whole entry, looked up): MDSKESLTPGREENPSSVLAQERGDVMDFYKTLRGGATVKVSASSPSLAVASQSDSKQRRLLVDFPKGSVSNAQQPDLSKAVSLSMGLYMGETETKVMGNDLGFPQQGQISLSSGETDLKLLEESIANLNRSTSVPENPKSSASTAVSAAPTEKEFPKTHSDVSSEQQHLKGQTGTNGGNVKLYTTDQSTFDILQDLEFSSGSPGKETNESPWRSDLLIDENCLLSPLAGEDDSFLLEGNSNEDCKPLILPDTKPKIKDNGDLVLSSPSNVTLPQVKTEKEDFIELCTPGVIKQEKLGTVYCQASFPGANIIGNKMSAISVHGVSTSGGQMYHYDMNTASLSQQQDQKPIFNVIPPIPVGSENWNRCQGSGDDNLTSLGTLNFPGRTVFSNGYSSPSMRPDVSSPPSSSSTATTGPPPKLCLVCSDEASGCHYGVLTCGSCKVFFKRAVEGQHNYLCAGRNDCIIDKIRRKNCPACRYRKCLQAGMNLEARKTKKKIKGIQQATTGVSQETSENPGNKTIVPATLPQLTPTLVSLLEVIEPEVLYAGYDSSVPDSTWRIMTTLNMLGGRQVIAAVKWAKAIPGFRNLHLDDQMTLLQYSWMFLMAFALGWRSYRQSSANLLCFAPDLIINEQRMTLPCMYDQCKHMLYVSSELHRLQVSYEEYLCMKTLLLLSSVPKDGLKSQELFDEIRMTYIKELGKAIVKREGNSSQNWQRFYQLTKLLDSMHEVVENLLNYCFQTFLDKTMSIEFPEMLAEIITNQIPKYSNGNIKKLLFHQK
In short: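 GR-bla HeLa cells (beta-lactamase reporter under glucocorticoid response element) were plated 4 h at 37 C/5% CO2, given compounds in DMSO, and incubated 18 h at 37 C. LiveBLAzer B/G FRET substrate was added for 2 h at room temperature, then fluorescence intensity read.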

[18] = target: Glucocorticoid receptor (Homo sapiens) (UniProt P04150); assay: qHTS assay to identify small molecule antagonists of the glucocorticoid receptor (GR) signaling pathway (AID 720692; active = well fitted inhibition curve with a large enough effect in the signal ratio in the repeat runs, not every such curve was filed as active; the % refers to the signal ratio)
In short: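 GR-bla HeLa cells (beta-lactamase reporter under glucocorticoid response element) were pre-plated 4 h at 37 C, treated with compounds plus 5 nM dexamethasone (final) for 18 h, then read by LiveBLAzer B/G FRET fluorescence after 2 h.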

[19] = qHTS assay for small molecules that induce genotoxicity in human embryonic kidney cells expressing luciferase-tagged ATAD5 - cell viability (AID 651634; calls by dose curve; also: nearly all actives have a fitted effect of over 25% in size)
In short: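 HEK293T cells expressing luciferase-tagged ATAD5 were exposed to compound or DMSO for 15.5 hr at 37C, 5% CO2. Viability was then read as live-cell protease activity by CellTiter-Fluor fluorescence after 30 min at 37C.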
% is scaled to controls: 0 for no effect and ±100 for the full control effect.

CC(=O)CC/C=C(\C)CC/C=C(\C)CC/C=C(\C)CCC=C(C)C
inactive: Potency [1] | Potency [2] | Potency [3] | Potency [4] | outcome [5] | outcome [6] | Potency [7] | outcome [8] | outcome [9] | Potency [10] | outcome [11] | outcome [12] | outcome [13] | outcome [14] | outcome [15]

O=Cc1ccc(Cl)c([N+](=O)[O-])c1
inactive: Potency [1] | Potency [2] | Potency [3] | outcome [5] | outcome [6] | Potency [7] | outcome [8] | outcome [9] | Potency [10] | outcome [11] | outcome [12] | outcome [13] | outcome [14] | outcome [15]

C=Cc1ccc(C=C)cc1
inactive: Potency [1] | Potency [2] | Potency [3] | outcome [5] | outcome [6] | Potency [7] | outcome [8] | outcome [9] | Potency [10] | outcome [16] | outcome [11] | outcome [13] | outcome [14] | outcome [15] | Potency [17] | Potency [18]

CC(C(=O)O)c1ccc(/C=C2\CCCCC2=O)cc1 (stereo unspecified)
inactive: Potency [2] | Potency [19] | Potency [3] | outcome [5] | outcome [6] | Potency [7] | outcome [8] | Potency [10] | outcome [16] | outcome [12] | outcome [13] | outcome [14] | outcome [15] | Potency [17]

O=C(NC1CCN(CCc2c[nH]c3ccccc23)CC1)c1ccccc1
inactive: Potency [1] | Potency [19] | Potency [3] | outcome [5] | outcome [6] | Potency [7] | outcome [8] | outcome [9] | outcome [16] | outcome [11] | outcome [12] | outcome [13] | outcome [14] | outcome [15]

Cc1c(-c2cccnc2)c2ccccc2n1CCCCC(=O)O
inactive: Potency [1] | Potency [3] | outcome [5] | outcome [6] | Potency [7] | outcome [8] | outcome [9] | Potency [10] | outcome [16] | outcome [11] | outcome [12] | outcome [13] | outcome [14] | outcome [15]

COC=O
inactive: activation [1] -1.31% [at 8.08 µM] | activity change, negative = cytotoxicity [3] 7.15% [at 8.08 µM] | fluorescence, relative to Rose Bengal [5] 0.0697% [at 9.17 µM] | fluorescence, % of fluorescein control [6] 0.016% [at 9.17 µM] | fluorescence, % of triamterene [7] -0.185% [at 9.17 µM] | fluorescence, % of fluorescent control [8] 0.13% [at 9.17 µM] | fluorescence, % of fluorescein [9] -0.112% [at 9.17 µM] | fluorescence, % of fluorescent control [10] -0.168% [at 9.17 µM] | activity change [16] -0.0308% [at 9.17 µM] | fluorescence, % of fluorescent control [11] -0.0562% [at 9.17 µM] | fluorescence, % of Rose Bengal [12] -0.0589% [at 9.17 µM] | fluorescence, % of fluorescent control [13] -0.142% [at 9.17 µM] | fluorescence, % of fluorescein control [14] -0.0327% [at 9.17 µM] | fluorescence, % of fluorescent control [15] -0.259% [at 9.17 µM]

CCCC1CCOC(C)S1 (stereo unspecified)
inactive: Potency [1] | Potency [19] | Potency [3] | Potency [4] | outcome [5] | outcome [6] | Potency [7] | outcome [8] | outcome [9] | Potency [10] | outcome [16] | outcome [13] | outcome [14] | outcome [15] | Potency [17] | Potency [18]

COc1ccc(CN(CCN(C)C)c2ncccn2)cc1
inactive: Potency [2] | Potency [19] | Potency [3] | outcome [5] | outcome [6] | Potency [7] | outcome [8] | outcome [9] | Potency [10] | outcome [12] | outcome [13] | outcome [14] | outcome [15] | Potency [17] | Potency [18]

C=CC(C)CCC=C(C)C (stereo unspecified)
inactive: Potency [1] | Potency [3] | outcome [5] | outcome [6] | Potency [7] | outcome [8] | Potency [10] | outcome [16] | outcome [11] | outcome [12] | outcome [13] | outcome [14] | outcome [15] | Potency [17]
